FBW7 activator – activators of human E3 ligase FBW7 | AlphaScreen FBW7–phospho-cyclin E peptide binding, activator screen | normalized activity (activation), % at 26.1 µM | hit rate 0.13% among 650,000; in the data active = normalized activity above about 1.9%;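 note: purified mutant Fbw7 with reduced substrate affinity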
TEAD-YAP block – TEAD-YAP interaction inhibition | HEK-TIYL cells, TEAD-Gal4/YAP UAS-luciferase luminescence | inhibition, % at 9.12 µM | hit rate 1.4% among 640,000; in the data active = inhibition above about 32%;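 note: 0% = median of test compound wells and 100% = reference inhibitor wells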
GPR151 activ – activates the human receptor GPR151 | Q8TDV0 | PathHunter beta-arrestin GPR151 cells, luminescence | AID 1508602 | activation, % at 11.2 µM | hit rate 1% among 650,000; in the data active = activation above about 4.9%;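 note: 0% = median of compound wells and 100% = cells with positive control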
Target sequence (Q8TDV0 whole entry, looked up): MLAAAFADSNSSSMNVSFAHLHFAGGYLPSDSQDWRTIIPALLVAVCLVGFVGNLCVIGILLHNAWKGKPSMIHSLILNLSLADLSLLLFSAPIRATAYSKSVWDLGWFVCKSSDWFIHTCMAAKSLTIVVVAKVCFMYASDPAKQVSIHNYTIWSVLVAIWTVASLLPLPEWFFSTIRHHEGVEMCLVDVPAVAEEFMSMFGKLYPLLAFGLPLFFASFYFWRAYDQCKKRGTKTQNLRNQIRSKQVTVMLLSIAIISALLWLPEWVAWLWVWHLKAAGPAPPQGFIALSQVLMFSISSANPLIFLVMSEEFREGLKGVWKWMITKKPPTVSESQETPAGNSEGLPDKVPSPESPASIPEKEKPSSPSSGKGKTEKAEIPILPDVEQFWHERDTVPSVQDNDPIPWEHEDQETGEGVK
MITF primary – human MITF inhibition, primary screen; O75030; AlphaScreen MITF homodimerization, bead proximity signal; inhibition, % at 2.6 µM; hit rate 0.91% among 650,000; AID 1259374; in the data active = inhibition above about 50%;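 note: 0% = vehicle wells with protein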
MITF inh conf – human MITF inhibition, confirmation; shares compounds with MITF primary; hit rate 16% among 4,700; inhibition, % at 2.6 µM; AlphaScreen MITF homodimerization, biotin/His-MITF beads;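 active = inhibition above a cutoff derived from the DMSO control wells, cut at about 28% in these data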;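 note: 0% = MITF dimer wells with DMSO only; inhibitors lower the bead chemiluminescence by keeping MITF from dimerizing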
AlphaScreen DR – AlphaScreen optical interference, dose response counter-screen | shares compounds with MITF primary | AlphaScreen optical interference counterscreen, cell-free | IC50, µM | hit rate 6% among 480 | AID 1259373; call rule not given here
AS interf ctr – AlphaScreen optical interference, counter-screen | shares compounds with MITF primary | LysRS AlphaScreen counterscreen, signal interference, triplicate | hit rate 7.6% among 4,700 | inhibition, % at 2.6 µM;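 active = inhibition above a cutoff derived from the DMSO control wells, cut at about 30% in these data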
Numbers without * were called inactive; nt = no result shown; ! = not confirmed by another sample. A selection: hits, their analogues and other compounds. The true share with any hit is near 3.4%.

SMILES	FBW7 activator	TEAD-YAP block	GPR151 activ	MITF primary	MITF inh conf	AS interf ctr	others
COc1cc2cc(CN(CC3CCCO3)C(=O)NC3CCCCC3)c(=O)[nH]c2cc1OC (stereo unspecified)	0	-4	1	-7	nt	nt
CCS(=O)(=O)NCC(c1cccs1)S(=O)(=O)c1ccc(C)cc1 (stereo unspecified)	3.2*	-2	3	85*	82*	4	AlphaScreen DR=>6.6
Brc1ccc(CN2CCN(c3ccccn3)CC2)o1	1	5	-1	52*	6	2
Cc1ccc(S(=O)(=O)N2CCN(CCC#N)CC2)cc1	0	5	3	62*	-5	2
CSc1ccc(CN2CCN(C3CCN(Cc4ccccc4)CC3)CC2)cc1	0	15	-1	46	nt	nt
CC1CCCC(N2CCN(Cc3cccc(Cl)c3)CC2)C1 (stereo unspecified)	0	-5	1	67*	1	-6
Cc1noc(C)c1C(=O)NC1=NCCS1	0	-2	-1	57*	6	8
COc1ccc(C2=NN(C(=O)c3ccco3)C(c3ccccc3O)C2)cc1 (stereo unspecified)	0	-3	-1	6	nt	nt
CCOc1cc(C=O)ccc1OCC(=O)OC	0	-7	1	9	nt	nt
C/C(=C\c1cccnc1)C(=O)c1c(C)cc(C)[nH]c1=O	0	-7	-2	-5	nt	nt
CC(C)C/C=N/NC(=O)c1ccc2c(c1)NC(=O)C(C)(C)O2	0	-13	0	60*	9	13
CCC(C)(C(=O)NC1CCCCC1)N(CC1CCCO1)C(=O)c1ccc(=O)[nH]c1 (stereo unspecified)	0	4	-1	79*	-7	-4
OCC1COC(Cn2ccnc2)(c2ccc(Cl)cc2Cl)O1 (stereo unspecified)	0	-6	0	45	nt	nt
COc1ccc(C(=O)N2CCN3C(=O)[C@H](C)N(C)C(=O)[C@H]3C2)cc1	1	0	-1	6	nt	nt
COC(=O)CCCCC1SCC(NC(=O)c2ccccc2)C1OS(C)(=O)=O (stereo unspecified)	0	-1	-1	0	nt	nt
Cc1ccc(OCCCCN2CCNCC2)c([N+](=O)[O-])c1	-1	0	0	80*	-18	2
Cc1cc(Cl)cc(Cl)c1OCCCCNCCN1CCOCC1	0	3	0	62*	6	1
COC(=O)CCc1cc2c(C)cc(=O)oc2cc1OCc1ccc(C)cc1	0	-9	0	78*	38*	-72	AlphaScreen DR=>6.5
O=[N+]([O-])c1ccccc1S(=O)(=O)N1CCN(Cc2ccccn2)CC1	0	7	-1	58*	13	14
O=C(Nc1ccc2c(c1)CN(C(=O)C1CCOC1)CC2)c1ccc(C(F)(F)F)cc1 (stereo unspecified)	0	10	1	6	nt	nt
O=C(NCCc1ccncc1)c1csc(-n2cccc2)n1	0	-1	0	52*	5	8
Cc1ccc(/C(C#N)=C\c2ccco2)cc1	0	-40	-1	56*	42*	1	AlphaScreen DR=>6.5
O=C(CNC1CCCC1)Nc1ccc(CN2CCCCC2)cc1	0	-6	1	65*	3	16
Clc1ccccc1CN1CCN(C2C3CC4CC(C3)CC2C4)CC1 (stereo unspecified)	0	3	1	75*	12	15
CCc1ccc(-c2cc(C(=O)Nc3cccc(C)c3C)c3ccccc3n2)cc1	0	-1	0	14	nt	nt
SMILES	FBW7 activator	TEAD-YAP block	GPR151 activ	MITF primary	MITF inh conf	AS interf ctr	others
CN1CCN(c2ccnc3c(-c4ccc(CO)cc4)cnn23)CC1	0	-58	1	-5	nt	nt
COc1ccc(C2=N/C(=C\c3ccc(C(C)C)cc3)C(=O)O2)cc1	0	4	4	2	nt	nt
Nc1c(C(=O)Nc2ccc(Cl)cc2)nnc2cc(-c3ccc(Cl)cc3)nn12	0	5	0	82*	7	5
C=CCc1cc(OC)ccc1OCCCCN1CCN(C)CC1	0	-3	-1	76*	-13	0
CC(=O)CC(=O)Nc1ccc(C)cc1	0	-4	0	0	nt	nt
COc1ccc(NC(=O)CN(C)CC(=O)Nc2cccc(C(C)=O)c2)cc1	0	1	1	58*	-1	5
COc1ccc(-c2cc(-c3ccccc3)nc(SC3CC(=O)N(c4ccc(C)cc4)C3=O)c2C#N)cc1 (stereo unspecified)	0	9	-1	8	nt	nt
CCN(CC)CCn1c2c(c(SCC(=O)Nc3ccc(C)cc3)nc1=O)CCC2	0	-7	-2	21	nt	nt
O=[N+]([O-])c1ccc(S(=O)(=O)NCCc2cn3ccsc3n2)cc1	0	-4	-1	-1	nt	nt
Cc1cccc(NC(=O)c2cccc(OCc3ccccc3)c2)n1	0	6	-6	10	nt	nt
O=C1C(=O)N(CC2CCCO2)C(c2ccco2)/C1=C(/O)c1ccc(Cl)cc1 (stereo unspecified)	0	-17	0	53*	7	10
COc1cccc(/C=N/NC(=S)Nc2cccnc2)c1	0	-23	2	0	nt	nt
O=C(c1cnsc1)N1CCC2(CC1)Nc1ccccc1-n1cccc12	0	0	0	16	nt	nt
O=C(CNCc1ccc(F)cc1)Nc1ccccc1N1CCOCC1	0	0	-1	63*	-1	8
CCC[C@@H]1NC(=O)[C@H]2CN(Cc3sccc3C)CCN2C1=O	0	9	-2	6	nt	nt
COc1ccc(/C=C2/SC(=S)N(CC(=O)O)C2=O)c2ccccc12	0	-9	0	-6	nt	nt
CS(=O)(=O)N1CCN(Cc2ccccc2C(F)(F)F)CC1	0	0	-1	71*	-1	5
CCOc1ccc(S(=O)(=O)n2cnc3ccccc32)cc1C	0	1	0	9	nt	nt
CCC(c1ccccc1)c1nc(-c2ccc([N+](=O)[O-])cc2)no1 (stereo unspecified)	0	0	-1	12	nt	nt
c1ccc(CNc2ccnc(-c3ccccc3)n2)cc1	0	-11	0	-8	nt	nt
CCCC1(C(=O)OC)NC(c2ccc(O)cc2)C2C(=O)N(C)C(=O)C21 (stereo unspecified)	0	6	2	3	nt	nt
O=C(COC(=O)c1ccccc1Cl)Nc1ccccc1N1CCOCC1	0	6	0	-5	nt	nt
CCN(CC)C(=S)NC(=O)/C=C/c1ccco1	0	-13	1	52*	73*	1	AlphaScreen DR=>6.5
COc1cc2c(cc1OC)CN(CC(O)c1ccccc1)CC2 (stereo unspecified)	0	4	-1	51*	-5	-1
O=C(OC1CCCC1=O)c1ccc(Cl)c(S(=O)(=O)N2CCOCC2)c1 (stereo unspecified)	0	3	-1	66*	51*	8	AlphaScreen DR=>6.7
COc1ccc(CCNC(N)=S)cc1OC	0	-6	0	63*	6	-1
Cc1ccc(C(=O)Nc2sccc2C#N)cc1C	0	-15	-10	-8	nt	nt

Bioassay records: PubChem BioAssay, The Scripps Research Institute Molecular Screening Center
